# High-throughput results (PubChem BioAssay)
# Most compounds without a hit are left out; they make up all but 7.5% or so of the library.
# Luc counter = Kinase-Glo luciferase inhibition (counter-screen); Q27757; Kinase-Glo luciferase, ATP luminescence, 8 min; Potency, µM (highest dose often 38.3 µM), for the others: at the highest dose activity change, negative = inhibition, most hits filed as inhibitors; 200,000 compounds, 0.28% hits; AID 1379; further: on the % scale 0 is the no-effect control and ±100 the full control effect; nearly all actives have a fitted effect of over 60% in size
#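 Light output from Kinase-Glo luciferase with luciferin and 10 uM ATP in 50 mM imidazole pH 7.2, KCl, MgCl2, Tween 20, BSA; compound pin-delivered, 8-min ambient incubation, then luminescence read.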
# FLuc counter = inhibits or activates purified firefly luciferase, miR-21 counter-screen | Potency, µM (doses to about 57.5 µM), without a hit: at the top dose activity change, negative = inhibition, actives largely listed as inhibitors | P08659 | 360,000 compounds, 6.9% hits | AID 588342 | purified FLuc, Km substrates, luminescence inhibition;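 further: plate controls were vehicle for no effect and reference inhibitor for full effect; nearly all actives have a fitted effect of over 55% in size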
# Target sequence (P08659 whole entry, looked up): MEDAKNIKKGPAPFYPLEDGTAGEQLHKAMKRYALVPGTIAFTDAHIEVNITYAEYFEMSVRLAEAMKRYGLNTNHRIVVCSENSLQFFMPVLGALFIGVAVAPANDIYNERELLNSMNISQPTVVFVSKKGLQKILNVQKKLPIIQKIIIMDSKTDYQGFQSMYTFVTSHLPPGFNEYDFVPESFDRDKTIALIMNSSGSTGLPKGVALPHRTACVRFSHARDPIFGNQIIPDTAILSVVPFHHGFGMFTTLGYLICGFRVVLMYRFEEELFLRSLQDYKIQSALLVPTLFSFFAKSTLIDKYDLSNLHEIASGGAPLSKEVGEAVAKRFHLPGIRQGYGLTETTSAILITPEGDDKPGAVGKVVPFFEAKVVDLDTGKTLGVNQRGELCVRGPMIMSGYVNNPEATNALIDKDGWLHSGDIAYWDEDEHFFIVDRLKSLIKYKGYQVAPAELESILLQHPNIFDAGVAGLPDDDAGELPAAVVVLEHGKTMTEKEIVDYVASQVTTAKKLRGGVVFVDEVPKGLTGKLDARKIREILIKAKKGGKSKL
#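 Purified P. pyralis luciferase (10nM final) with 10uM D-luciferin and 10uM ATP (Km levels) in 50mM Tris acetate pH 7.5, 10mM Mg acetate, 0.01% Tween-20, 0.05% BSA; qHTS 6-point titration, ~60 µM downward; luminescence read.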
# ELG1 genotox = inducers of genotoxicity in HEK293T ELG1-luciferase cells. HEK293T ELG1-luciferase reporter, luminescence, 16 h. Potency, µM (titrated, usually from 46 µM), without a hit: at the highest dose activity change, positive = activation, hits mostly activators. 330,000 compounds, 1.3% hits; further: % of control where 0% means no effect; nearly all actives have a fitted effect of over 60% in size
#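 ELG1-luciferase HEK293T cells, 2,000/well; compound pinned in; 16 hr, 37 °C, 5% CO2; ONE-Glo, 30 min RT; luminescence on CCD imager.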
# NPC1 promoter act = activators of NPC1 promoter; Huh7 NPC1 promoter luciferase reporter, 24 h; Potency, µM (top dose mostly 9.22 µM), for inactives: top-dose activation, actives largely listed as activators; 320,000 compounds, 2.4% hits; further: % of control where 0% means no effect; nearly all actives have a fitted effect of over 60% in size
#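 Cells: Huh7 expressing luciferase under the NPC1 promoter, 1500/well. Seeded 2 h, compound added, incubated 24 h at 37 °C. Luciferase reagent, 10 min ambient, then luminescence.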
# SMN2 splice up = enhancers of SMN2 splice variant expression; HEK293 SMN2-luciferase splicing reporter, luminescence, 30-36 h; Potency, µM (doses to about 46.1 µM), inactives show at the highest dose activity change, positive = activation, actives largely listed as activators; 210,000 compounds, 2.8% hits; further: % of control where 0% means no effect; nearly all actives have a fitted effect of over 55% in size
#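 HEK293 cells carry an SMN2 […]–luciferase reporter in which exon 7 inclusion puts luciferase in frame. Cells were plated 10-12 h before compound addition, then incubated 30-36 h at 37C. ONE-Glo luminescence was read; sodium butyrate at 4.5 mM final served as control.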
# Rab9 prom act = Rab9 promoter activation; 320,000 compounds, 2.8% hits; Potency, µM (highest dose often 9.22 µM), without a hit: top-dose activation, negative = inhibition, most hits filed as activators; Huh7 Rab9 promoter-luciferase reporter, luminescence, 24 h; further: % of control where 0% means no effect; nearly all actives have a fitted effect of over 60% in size
#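 Quantitative HTS format; Huh7 Rab9-luciferase reporter cells (1500/well) receive compound 2 h post-plating, incubate 24 h at 37 °C, then get luciferase reagent for 10 min before luminescence reading.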
# * marks the source's active call; other numbers are inactive results; ? = inconclusive; nt = no result shown; [ ] = remark or other dose. The call rests on the fitted dose curve; in most records, active means well fitted curve in the direction sought with a large enough effect; inconclusive means small, poorly fitted or top-dose-only effect, or another doubt; inactive means no such curve, though single readings can be large; an effect the other way counts as inactive or inconclusive. Potency means the concentration at half of the fitted maximal effect.
SMILES,Luc counter,FLuc counter,ELG1 genotox,NPC1 promoter act,SMN2 splice up,Rab9 prom act
FC(F)Sc1ccc(NC(=S)NC2CCCCC2)cc1,-1.7%,10.7µM*,?,26.3%,?,?
O=S(=O)(Cc1ccccc1)c1ccccc1-c1nnc(-c2ccccc2)o1,8.6%,4.4%,0.2%,-0.9%,-3.1%,-2.3%
O=C(Nc1ccccc1Br)N1CCN2CCCCC2C1 (stereo not given),nt,5.0%,nt,nt,nt,nt
C=CCN(CC=C)S(=O)(=O)c1ccc2nc(NC(=O)C(C)C)sc2c1,3.3%,5.6%,4.4%,-26.3%,-23.4%,-21.8%
O=C(/C=C/c1ccc2c(c1)OCO2)NCc1ccco1,-2.0%,?,13.8%,-0.7%,27.4%,-0.9%
COc1ccc(NC(=O)c2sc3nc(-c4cc5ccc(OC)cc5oc4=O)[nH]c(=O)c3c2C)cc1,nt,-9.2%,nt,nt,nt,nt
Cc1ccc(CNS(=O)(=O)c2cc(C(=O)Nc3cccc(C(F)(F)F)c3)ccc2F)cc1,nt,1.8%,nt,nt,nt,nt
Cc1ccc(Nc2ncnc3ccccc23)cc1,-6.0%,12µM*,17.3%,?,nt,1.78µM*
Cc1ccc(CCNC(=O)C2CCC(=O)N(Cc3ccccc3F)C2)o1 (stereo not given),nt,?,18.3µM*,?,nt,?
Cc1oc(-c2nc3ccccc3n2C)cc1C(=O)c1ccccc1,?,0.379µM*,1.84µM*,0.501µM*,1.58µM*,0.316µM*
CCC1CCCCN1C(=O)Cn1c(=O)n(-c2ccc(Cl)c(Cl)c2)c(=O)c2c(C)c(C(=O)N(C)C)sc21 (stereo not given),nt,-7.7%,nt,nt,nt,nt
CCc1ccc(NC(=O)CCn2nc(-c3ccccc3OC)c3c(C)cc(C)nc32)cc1,nt,?,nt,nt,-1.0%,nt
c1ccc(-c2noc(CCC3CCCC3)n2)cc1,1.4%,10.7µM*,?,14.0%,19.3%,?
COc1ccc(/C=N/NC(=O)c2cc(-c3ccccc3)nc3ccccc23)c(OC)c1,nt,16.9µM*,-5.6%,2.8%,nt,12.1%
COc1ccc(-n2nc(C(=O)NCC(=O)N3CCN(Cc4ccc5c(c4)OCO5)CC3)c3ccccc3c2=O)cc1OC,0.1%,-2.8%,-15.6%,-7.0%,-10.7%,-2.0%
Cc1nc2ccc(S(=O)(=O)NC(CC(C)C)C(=O)N3CCN(c4ccc(F)cc4)CC3)cc2s1 (stereo not given),nt,-4.3%,nt,nt,-6.8%,nt
O=C(NCc1ccco1)/C(=C/c1cccc(C(F)(F)F)c1)c1nc2ccccc2[nH]1,1.8%,3.8%,-3.4%,-3.2%,-80.8%,-6.9%
Cc1ccc2nc(-c3ccc(Cl)c(NC(=O)c4ccc5c(c4)OCCO5)c3)oc2c1,nt,10.7µM*,nt,nt,-34.4%,nt
COc1ccc(C(=O)C2CCN(C(=S)NCCc3ccc(OC)c(OC)c3)CC2)cc1,-4.2%,19µM*,-3.9%,-9.4%,nt,-19.6%
CC1CCc2nc(NC(=O)c3ccc(N4C(=O)CCC4=O)cc3)sc2C1 (stereo not given),nt,9.53µM*,-9.6%,3.8%,nt,13.7%
C=CCC(C)(O)c1ccccc1 (stereo not given),-2.2%,nt,nt,nt,-2.4%,nt
Cc1occc1C(=O)Nc1cc(C(F)(F)F)ccc1Cl,-1.7%,-0.5%,10.4%,1.1%,25.1µM*,2.1%
c1ccc(-c2ccc(-c3nc(-c4cccnc4)no3)cc2)cc1,-10.3%,1.35µM*,2.31µM*,1.26µM*,12.6µM*,?
CCCCc1ccc(Nc2ncnc3c2cnn3-c2ccc(C)cc2)cc1,nt,-10.4%,nt,nt,nt,nt
CCOC(=O)c1ccc(NS(=O)(=O)c2ccc(Br)s2)cc1,nt,?,nt,nt,-10.6%,nt
CC(C)[C@@H](CC(=O)N[C@@H]1CCCC[C@H]1C(=O)N[C@H](CC(=O)N[C@@H](CCC(=O)O)CC(=O)O)Cc1ccccc1)NC(=O)C[C@H](CO)NC(=O)[C@@H]1CCCC[C@H]1N,-7.5%,nt,nt,nt,4.2%,nt
c1coc(CNc2nc(-c3ccncc3)cs2)c1,0.2%,?,-0.2%,26.3%,16.2%,15.2%
CCCCN=C1NN=C(c2ccc(C)c(C)c2)CS1,1.4%,23.9µM*,13.2%,2.82µM*,14.1µM*,1.58µM*
O=C(O)c1ccc(COc2ccc(Cl)cc2)o1,1.1%,26.9µM*,?,30.0%,11.2µM*,23.0%
